# Bioassay records deposited in PubChem by National Center for Advancing Translational Sciences (NCATS).
# Shown are actives, neighbours in structure and some others; about 0.85% of the full set was active somewhere.
# TSHR antagonist = human thyrotropin receptor antagonism | P16473 | TSHR-expressing cells, TSH-stimulated cAMP HTRF, 2 h; active compounds read low | activity change, negative = inhibition, % at 11.5 µM | hit rate 0.2% among 330,000;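 active = activity change below a set negative limit, meaning inhibition stronger than a set level, cut at about -70% in these data; inconclusive = activity change between two set negative limits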; note: % is set by controls: 0 for no effect and ±100 for the full control effect
# Target sequence (P16473 whole entry, looked up): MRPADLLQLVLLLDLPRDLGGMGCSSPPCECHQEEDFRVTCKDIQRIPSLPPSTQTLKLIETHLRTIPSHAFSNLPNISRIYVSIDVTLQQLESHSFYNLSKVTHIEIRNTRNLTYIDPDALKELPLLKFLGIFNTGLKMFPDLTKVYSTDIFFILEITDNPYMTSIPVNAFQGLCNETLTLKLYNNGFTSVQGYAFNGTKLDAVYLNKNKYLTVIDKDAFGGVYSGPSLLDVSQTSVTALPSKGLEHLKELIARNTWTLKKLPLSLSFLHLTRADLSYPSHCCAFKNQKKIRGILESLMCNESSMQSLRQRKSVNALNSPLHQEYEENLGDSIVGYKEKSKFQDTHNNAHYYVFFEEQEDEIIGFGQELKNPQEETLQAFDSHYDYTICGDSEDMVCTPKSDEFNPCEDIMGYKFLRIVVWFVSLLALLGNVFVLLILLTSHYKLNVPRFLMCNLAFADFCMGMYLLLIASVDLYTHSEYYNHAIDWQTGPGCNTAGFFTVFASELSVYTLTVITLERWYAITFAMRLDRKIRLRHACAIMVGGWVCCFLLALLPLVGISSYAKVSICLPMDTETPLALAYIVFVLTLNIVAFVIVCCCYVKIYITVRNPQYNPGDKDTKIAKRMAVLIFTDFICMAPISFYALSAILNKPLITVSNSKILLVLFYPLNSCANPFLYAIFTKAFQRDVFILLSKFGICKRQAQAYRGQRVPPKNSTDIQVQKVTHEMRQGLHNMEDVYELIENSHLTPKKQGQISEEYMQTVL
#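 Freshly harvested TSHR cells receive pin-tooled compound, then EC80 TSH at 4nM final. After 2 hours at 37 deg C, antibody in lysis buffer and cAMP-d2 are added; 30 minutes at ambient temperature precede the HTRF read.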
# BCR signal inh = chronic active BCR signaling inhibition; ABC-DLBCL IkBa-CBG/CBR reporter, luminescence ratio, 4 h; Potency, µM (doses to about 46.1 µM), for the others: at the highest dose activity change, negative = inhibition, hits mostly inhibitors; hit rate 0.05% among 340,000; AID 493014; active = well fitted inhibition curve with a large enough effect in the signal ratio, with a control signal flat, not every such curve was filed as active; inconclusive = small, poorly fitted or top-dose-only effect, or effect the other way, or a change in a side signal; the % refers to the signal ratio;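 note: potency is the fitted concentration of half-maximal effect; plate controls were basal doxycycline-induced cells for no effect and cells given 10 µM MG132 for full effect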
#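 TMD8 human ABC-DLBCL cells with doxycycline-inducible IκBα–green luciferase fusion and unfused red luciferase, in 0.5% FBS medium; compounds up to 46 uM, 4 h at 37C. Green/red luminescence ratio, filter-overlap corrected, fitted to concentration-response curves.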
# CtBP-E1A blk = blocks the CtBP interaction with E1A | AlphaScreen GST-E1A/His-CtBP binding, 1536-well; active compounds read low | activity change, % (test concentration not listed) | hit rate 0.49% among 340,000; note: % is set by controls: 0 for no effect and ±100 for the full control effect
#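 GST-E1A and His-tagged CtBP (125 nM each as 5X stock) were preincubated with pin-transferred compound for 2 h at 37 °C in the dark, then glutathione donor and nickel acceptor beads were added for 1 h before AlphaScreen reading.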
# Six1-Eya2 blk = Six1/Eya2 interaction inhibition; Q15475+O00167; AlphaScreen GST-Six1/His-Eya2 binding, biochemical; active compounds read low; activity change, % (test concentration not listed); hit rate 0.56% among 360,000; AID 651725; note: % is set by controls: 0 for no effect and ±100 for the full control effect
#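 GST-Six1 + His-Eya2 (5X stock: 250/500 nM); Tris pH 8.0, 300 mM NaCl, 0.05% BSA, 0.02% Tween 20; GSH donor/Ni acceptor beads; 1 h 37 °C dark; AlphaScreen readout.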
# ASM inhibitor = inhibitors of human secretory acid sphingomyelinase. P17405. placental ASM, HMU-PC fluorogenic substrate, 60 min. Potency, µM (doses to about 57.5 µM), for the others: top-dose activity change, negative = inhibition, most hits filed as inhibitors. hit rate 0.006% among 340,000. AID 504937; active = well fitted inhibition curve with a large enough effect; inconclusive = small, poorly fitted or top-dose-only effect; inactive = no such curve, though single readings can be large or run the other way; note: potency is the fitted concentration of half-maximal effect
#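 HMU-PC0 cleavage (9 uM final) by human placental ASM, 60 min at 37 °C following 10 min compound exposure at RT; stopped at pH 10, fluorescence Ex 386/Em 447 nm.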
# Starred values were filed as active, the others as inactive; ? = inconclusive; · = no result given; ! = not confirmed by another sample. Cut-off read from the data, not from the text of the source, unless noted: active = activity change below about -65%; inconclusive = mostly about -30% to -63%; inactive = weaker than that.
SMILES,TSHR antagonist,BCR signal inh,CtBP-E1A blk,Six1-Eya2 blk,ASM inhibitor
Cc1ccc(C)n1Cc1ccc(C(=O)O)cc1,-6,-11%,4,-71*,?
COc1cc(NC(=O)Cn2c(=O)oc3cc(S(=O)(=O)N4CCCCCC4)ccc32)cc(OC)c1,·,4%,·,·,·
O=C(/C=C/c1ccccc1)Oc1cccc2cccnc12,1,?,·,-73*,-1%
NC(c1csc(Nc2nccc(C(F)(F)F)n2)n1)C1CCCCC1 (stereo not drawn),·,·,-8,1,·
O=C(CNc1ccc2ccccc2c1)N/N=C/c1ccc(OC(=O)/C=C/c2ccco2)cc1,-9,-5%,-67*,?,-19%
CCOc1ccccc1C(=O)N/N=C/c1cccc2cccnc12,-16,?,?,?,-2%
OCC1OC(Oc2cccc3ccccc23)C(O)C(O)C1O (stereo not drawn),?,0%,9,6,3%
Cc1ccc(C(=O)Nc2nc(-c3ccc(F)cc3)cs2)o1,-121*,?,-3,-7,-2%
COc1ccc2cc(/C=C3\SC(=S)NC3=O)c(N3CCOCC3)nc2c1,-80*,?,-5,?,-12%
O=C(COc1ccc(Cl)cc1)NNC(=O)c1ccccn1,-16,?,?,?,0%
OCCN1CCN(Cc2cc(Cl)c3cccnc3c2O)CC1,0,?,-95*,-90*,-1%
Cc1ccc(N2CC(NC(=O)CCc3ccccc3)CC2=O)cc1C (stereo not drawn),·,-8%,·,·,·
CC(=O)NC(c1ccc2ccccc2c1)c1ccc2cccnc2c1O (stereo not drawn),8,1%,-66*,-89*,-3%
O=C(Nc1ccccc1SC(=O)c1ccccc1)c1ccccc1,·,·,-2,-5,·
CCS(=O)(=O)c1ncc(Cl)c(C(=O)Nc2ccc(S(=O)(=O)N(C)c3ccccc3)cc2)n1,-92*,?,-5,14,-4%
O=C(c1cccs1)N1CCC(c2nc3c(nnn3Cc3cccc(Cl)c3)c(=O)[nH]2)CC1,-18,1%,-1,-68*,-14%
CCOc1ccc(C(=O)NC2CC(=O)N(c3ccc(C)cc3)C2)cc1OCC (stereo not drawn),·,-3%,·,·,·
COc1cc(C(=O)NCc2nnc(SCC(=O)Nc3cc(C)on3)o2)cc(OC)c1OC,7,-12%,1,-2,4%
Cc1ccc(-n2c(C)cc(/C=N/NC(=O)CC3(C)OCCO3)c2C)c(C)c1,0,-18%,-5,-5,-1%
COc1cc2[nH]c(=S)nc(NCCc3ccc(S(N)(=O)=O)cc3)c2cc1OC,-5,?,-90*,-90*,0%
CCC1CCCCN1S(=O)(=O)c1ccc(NC(=O)CSc2ncccc2C(=O)O)cc1 (stereo not drawn),-5,2%,5,-83*,8%
Cc1cccc(N2CCN(C(=O)Cc3c(C(=O)O)c(C)cn3C)CC2)c1C,·,0%,·,·,·
Cc1ccc(CNS(=O)(=O)c2cc(C(=O)Nc3cccc(C(F)(F)F)c3)ccc2F)cc1,·,22%,·,·,·
COc1ccc(Cc2nnc(N/N=C/c3ccc(Br)cc3)[nH]c2=O)cc1OC,6,-3%,4,-1,-2%
C/C(=N\NC(=O)Cc1ccccc1)c1ccc(Br)s1,8,5%,·,-26,-2%
SMILES,TSHR antagonist,BCR signal inh,CtBP-E1A blk,Six1-Eya2 blk,ASM inhibitor
CCCn1c2ccccc2c2cnn(CC(=O)Nc3ccccc3OC)c(=O)c21,·,-15%,·,·,·
OCc1ccc(O)c2ncccc12,11,-6%,-92*,-88*,1%
Cc1ccc2nc(N(Cc3cccnc3)C(=O)c3ccco3)sc2c1,·,1%,·,·,·
CC(C)(C)NC(=O)c1cccc(NC(=O)c2ccc(NC(=O)c3ccco3)cc2)c1,-8,1%,-16,-79*,-10%
O=C1c2c(O)ccc(O)c2C(=O)c2c(NCCNCCO)ccc(NCCNCCO)c21,-23,?,-82*,-85*!,-14%
C=CCNC(=S)N/N=C/c1ccc(C(C)(C)C)cc1,-12,11µM*,5,-5,-9%
O=S(=O)(Cc1ccccc1Cl)N1CCCC1,1,2%,-79*,2,3%
